# The panel holds about 83,000 compounds, 20% with a hit somewhere; the sample as a whole holds those more often.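 Each cell line was grown in a 96-well plate and treated with one concentration of compound for 48 hours. Values below 10 were considered active.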 The source made the active and inactive calls.
# Test system: MDA-MB-468 breast
# Assay: NCI-60 one-dose screen, 48 h (100 = growth as untreated, 0 = no growth, -100 = all killed)
# Settings: 10 µM unless noted
row,SMILES,growth
1,COc1ccc(-c2cc(/C=C3\C(=O)Nc4cc(Cl)ccc43)[nH]n2)cc1OC,65.5% (inactive)
2,CCCCCCCCCCCCCCCCOCCCOP(=O)(O)C1CCCN(O)C1=O (stereo not given),-7.42% (active)
3,Cc1ccc(OC2=C(C#N)C(=N)N3C(=NN2)Sc2c(C)ccc(C)c23)cc1,110% (inactive)
4,O=C1/C(=C/c2ccccc2)SC(=Nc2ccccc2)N1Nc1ccccc1,1.39% (active)
5,COc1cc(NCCCN(CC(C)C)C2CCCC2)c2ncccc2c1,15.7% (inactive)
6,CCOC(=O)c1cc2c(n1Cc1ccccc1)-c1oncc1CCC2,60.2% (inactive)
7,COc1cc(-c2c(C#N)c(N)n3c(nc4ccccc43)c2C#N)cc(Br)c1OC,36.5% (inactive)
8,O=c1c2ccccc2sc2c(NCCCNCCO)nc3ccccc3c12,-57.3% (active)
9,O=C(C[Si](CC(=O)c1cccc(C(F)(F)F)c1)CC(=O)c1cccc(C(F)(F)F)c1)c1cccc(C(F)(F)F)c1,91% (inactive)
10,O=C(Nc1ccc(Cl)cc1F)c1cc(F)ccc1O,3.61% (active)
11,CCC(=O)OCc1ccc(OC)cc1,87.3% (inactive)
12,O=C(N/N=C/c1ccc([N+](=O)[O-])o1)c1[nH]c2ccc(Br)cc2c1-c1ccccc1,24.8% (inactive)
13,CCCc1nn2c(CCC(=O)c3nc4ccc([N+](=O)[O-])cc4[nH]3)nnc2s1,114% (inactive)
14,COc1cc2[nH]c(C(=O)c3cc(OC)c(OC)c(OC)c3)c(N)c2cc1C#CC1CC1,23.4% (inactive)
15,CC(C)c1ccc(Nc2ccc3c(OCCCN4CCN(C)CC4)cccc3n2)cc1,66% (inactive)
16,C=CCn1c(C)nc2cc(Nc3nc(Nc4ccc5nc(C)n(CC=C)c5c4)c4ccccc4n3)ccc21,-85% (active)
17,NNc1ncnc2nc[nH]c12,36.8% (inactive)
18,CN(C)CCS(=O)(=O)Nc1cc(-c2ccc3ncnc(Nc4ccc(F)c(Cl)c4)c3c2)cnc1Cl,-53% (active)
19,O=C1c2ccccc2-c2cn(Cc3ccccc3)c3cccc(c23)C1c1cccnc1 (stereo not given),27.9% (inactive)
20,CCOC(=O)c1c(C)c2c(n1C)CSc1cc(C(=O)c3ccccc3)c(=O)[nH]c1-2,96.6% [100 µM] (inactive)

row,SMILES,growth
1,C/C(Cc1ccc(Cl)cc1)=C(\c1ccc(OCCN2CCCCCC2)cc1)c1ccc(OC(=O)c2ccccc2)cc1,48.1% (inactive)
2,O=C1Nc2ccc(Cl)cc2/C1=N/c1nc(-c2ccc(Cl)cc2)cs1,-18% (active)
3,O=[N+]([O-])c1cccc(/C=C/c2ccc3ccccc3n2)c1,71.2% (inactive)
4,O=C1Nc2ccc(F)cc2/C1=C\c1nc(-c2ccccc2F)n2ccccc12,69.2% (inactive)
5,Cc1ccc(S(=O)(=O)Nc2cc(Sc3ccccc3)c(O)c3ccccc23)cc1,-53.9% (active)
6,Cc1nc(-c2cc3ccccc3oc2=O)ccc1C(=O)/C=C/c1ccc(Cl)c(Cl)c1,110% (inactive)
7,Cc1cc2nc(CC(=O)c3ccccc3)c(=O)[nH]c2cc1C,103% (inactive)
8,CCN(CC)CCCCCCNc1cccc2cc(Br)cnc12,77% (inactive)
9,Cc1nc2cccc(NCc3ccc(C(=O)NO)cc3)c2c(=O)n1-c1ccccc1,-15.3% (active)
10,COc1cc(F)c(F)c(Nc2ccc(I)cc2F)c1NS(=O)(=O)C1(C[C@H](O)CO)CC1,67.4% (inactive)
11,N#CC1=C(c2ccc(Cl)cc2)Nc2c(c(-c3ccc(Cl)cc3)nn2-c2ccccc2)C12C(=O)Nc1ccc(Cl)cc12 (stereo not given),52.9% (inactive)
12,O=C1C=C(Cl)C(=O)c2ccccc21,-6.29% (active)
13,O=C(NCCc1nccs1)c1cnc2c(S)cccc2c1,16.5% (inactive)
14,COc1ccc(-c2nc3ccc4[nH]ncc4c3c3c2CCCC3)cc1B(O)O,31.5% (inactive)
15,CN1C(=O)/C(=C2\SC(=Nc3ccccc3)N(Nc3ccccc3)C2=O)c2ccccc21,94.7% (inactive)
16,COc1ccc2nc3cc(Cl)ccc3c(Nc3ccc(O)cc3)c2c1,46% (inactive)
17,COc1ccc(Oc2nc(NC3CCCC3)nc(Sc3ccc(OC)cc3)n2)cc1,93% (inactive)
18,CC(C)(C)c1ccc(S(=O)(=O)Oc2ccc(NC(=O)C3CCCCC3)cc2)cc1,28.2% (inactive)
19,N#CC(C#N)=C(C#N)c1c[nH]c2ccccc12,38.8% (inactive)
20,CCN(CC)CCCNCc1cc(-c2ccccc2)nc2ccccc12,91.5% (inactive)
